Measurements taken from PubChem BioAssay AID463173 (ICCB-Longwood Screening Facility, Harvard Medical School, 2010).
The whole screen tested about 52,000 compounds, of which about 4,300 (8.3%) were called active. Shown is part of a subset that was picked to be rich in actives. A number with no mark means an inactive call. Cut-off read from the data, not from the text of the source: active = survival mostly below about 52% (no sharp cut-off); inactive = mostly above about 56%.

Test system: DeltatarO mutant
Assay: S. aureus survival, RN4220 and DeltatarO strains – OD600, teichoic acid synthesis inhibitors, primary screen (AID 463173)
Details: S. aureus RN4220 wild type/DeltatarO growth, OD600, 18 h, hits give low values, screened at 18.75 µg/mL (by protocol)

| SMILES | survival |
| --- | --- |
| Cc1cccc(CNC(=O)Cn2c(-c3cccs3)cc3ccccc32)c1 | 116% |
| COc1cc(NS(=O)(=O)c2ccc3c(c2)CCCN3C(C)=O)cc(OC)c1OC | 89% |
| Cc1cc(C)cc(NC(=O)c2sc3nc4n(c(=O)c3c2C)N=C(c2ccccc2)CS4)c1 | 69% |
| O=C(Cn1nc2c(cc1=O)CCCC2)NCc1ccccc1 | 105% |
| CCOc1ccccc1NC(=O)c1nnn(CC(=O)Nc2ccc(OC)c(OC)c2)c1N | 91% |
| Cc1cc2oc(C(=O)Nc3ccc(S(N)(=O)=O)cc3)cc(=O)c2cc1C | 70% |
| Cc1ccccc1C(=O)Nc1nnc(S(=O)(=O)N2CCCc3ccccc32)s1 | 96% |
| COc1ccc(CSc2nc3ccncc3n2CC(=O)Nc2ccc(C)c(F)c2)cc1 | 85% |
| Cc1csc2nc(-c3cccc(NC(=O)c4ccccc4F)c3)cn12 | 126% |
| CCOC(=O)CSc1nc2sc3c(c2c(=O)n1-c1ccccc1)CC(C(C)C)OC3 (stereo not given) | 96% |
| COC(=O)c1scc(-c2ccc(C)cc2)c1S(=O)(=O)Nc1cccc(Cl)c1C | 101% |
| CC(C)c1ccc(S(=O)(=O)NCc2ccc3c(c2)CCN3C(=O)c2ccccc2)cc1 | 87% |
| Cc1cccc(-c2cc(NC(=O)COc3ccccc3F)n(-c3ccccc3)n2)c1 | 86% |
| Cc1ccc2[nH]c(=O)c(CN(Cc3nnnn3CCc3ccccc3)C3CCCC3)cc2c1 | 91% |
| Cc1cc(C)cc(NC(=O)C2CCN(c3nc4ccccc4nc3C(F)(F)F)CC2)c1 | 93% |
| CCOC(=O)c1cnc2ccc(C(=O)OC)cc2c1Nc1ccc(OCc2ccccc2Cl)cc1 | 151% |
| CCCCNC(=O)CSc1nc2nc(C)c(Cc3c(F)cccc3Cl)c(C)n2n1 | 31% (active) |
| Cc1cccc(NC(=O)c2cc(S(=O)(=O)N3CCc4ccccc43)ccc2F)c1C | 65% |
| CN(C)c1ccc(CNC(=O)CN2C(=O)CCn3nc(-c4cn(C)c5ccccc45)cc32)cc1 | 54% |
| COc1cccc(-c2noc(COc3cccc(C)c3C)n2)c1 | 84% |
| COc1ccc(-c2cc(C(=O)Nc3ccc(C#N)cc3)no2)cc1 | 46% |
| CCOC(=O)c1noc2ncnc(N3CCN(c4cccc(Cl)c4)CC3)c12 | 83% |
| CC(C)c1ccccc1Oc1c(C(F)(F)F)oc2c(CN3CCN(C)CC3)c(O)ccc2c1=O | 49% |
| COc1ccc(N2CCN(CC(O)COc3ccccc3C(C)(C)C)CC2)cc1 (stereo not given) | -8% (active) |

| SMILES | survival |
| --- | --- |
| O=C(Cc1ccccc1)Nc1c(C(=O)Nc2ccccc2F)oc2ccccc12 | 83% |
| Cc1ccc(N2CCN(c3nc4ccccc4n4nnnc34)CC2)c(C)c1 | 105% |
| COc1ccc(/C=C/c2nc(C#N)c(N3CCN(c4ccccc4)CC3)o2)cc1OC | 88% |
| CCN(c1cc(C)cc(C)c1)S(=O)(=O)c1nnc(NC(=O)c2cccc(F)c2)s1 | 37% (active) |
| Cc1ccc(Cl)cc1N1CCN(C(=O)c2ccc(CS(=O)(=O)c3ccccc3C)o2)CC1 | 50% |
| CCC1=Nc2cc(C(=O)NC3CCCC3)ccc2Sc2ccc(Br)cc21 | 44% (active) |
| Clc1ncnc2sc3c(c12)CCCC3 | 86% |
| COc1ccc(CCNC(=O)CCCn2c(=O)c3ccccc3n(Cc3cccc(Cl)c3)c2=O)cc1OC | 72% |
| O=C(COc1ccc2oc3c(c2c1)CCCC3)Nc1cccc(Br)c1 | 27% (active) |
| Cc1ccccc1-c1noc(-c2ccccc2OCC(=O)Nc2ccccc2[N+](=O)[O-])n1 | 45% |
| O=C(CSc1ccccc1)N1CCc2c([nH]c3ccccc23)C1c1ccc(Cl)cc1 (stereo not given) | 52% (active) |
| Cc1ccc(C(C)C)c(OCC(=O)Nc2ccc(O)c(-c3nc4cc(Cl)ccc4o3)c2)c1 | 73% |
| CC1CCCC(C)N1C(=O)CN1CCC(N2CCCCC2)CC1 (stereo not given) | 94% |
| Cc1ccc(C(=O)N2C(C)CCCC2C)c(Cl)c1 (stereo not given) | 70% |
| O=C(NCCc1ccc(Cl)cc1)C(=O)NCC(c1ccc2c(c1)OCO2)N1CCOCC1 (stereo not given) | 117% |
| COc1ccc(-c2noc(-c3ccc(NCc4ccco4)c([N+](=O)[O-])c3)n2)cc1 | 43% |
| COCc1oc2ccc(NS(=O)(=O)c3ccc(C)cc3)cc2c1C(=O)OC | 60% |
| CCc1cccc(CC)c1NC(=O)c1ccc2c(c1)CCN2S(=O)(=O)c1ccccc1 | 60% |
| COc1ccc(-c2cc(C(=O)Oc3cccc(C)c3)c3cc(C)ccc3n2)cc1 | 13% (active) |
| CCOc1ccc(-n2nc(CO)c(C(=O)NCc3ccccn3)n2)cc1 | 53% |
| Fc1ccc(CNCc2ccccc2)cc1 | 99% |
| CCN1CCc2c(sc(-n3cccc3)c2C(C)NC(=O)Nc2ccc(Br)cc2)C1 (stereo not given) | 102% |
| CCOc1ccc(NC(=O)c2cc3sc(Cl)cc3n2CC)cc1 | 84% |
| COc1ccc(CNC(=O)Cc2c(C)c3cc4c(C)coc4c(C)c3oc2=O)cc1OC | 67% |

| SMILES | survival |
| --- | --- |
| Cc1ccc2nc(CSc3nnc(NC(=O)C(C)C)s3)cc(=O)n2c1 | -1% (active) |
| Cc1ccccc1-c1noc(-c2ccc(NCc3cccnc3)c([N+](=O)[O-])c2)n1 | 98% |
| COc1ccc(N(Cc2cccs2)C(=O)COc2cccc(C)c2C)cc1 | 17% (active) |
| COc1cc(NC(=O)c2noc3c2CC(C(C)(C)C)CC3)cc(OC)c1OC (stereo not given) | 40% (active) |
| Cc1ccc(NC(=O)Cn2nc3c(cc2=O)CCCC3)cc1Cl | 93% |
| Cc1ccccc1NC(=O)c1ccc(NC(=O)N2CCSc3ncccc32)cc1 | -2% (active) |
| COC(=O)c1cc(NS(=O)(=O)c2ccc3c(c2)OCCO3)ccc1Cl | 65% |
| COc1ccc(CCN2C(=O)N(c3ccc(F)cc3)C(=O)C2CC(=O)Nc2ccc(OC)cc2)cc1 (stereo not given) | 67% |
| CCc1ccccc1NC(=O)CN(c1ccc(OC)cc1)S(=O)(=O)c1c(C)n[nH]c1C | 74% |
| COc1ccc(CCNC(=O)c2nc(SCc3ccccc3F)ncc2Cl)cc1OC | 64% |
| O=C(CN1C(=O)C2(SCC(=O)N2c2cccc(Cl)c2)c2ccccc21)NC1CCCCC1 (stereo not given) | 86% |
| CCOC(=O)c1c(S(=O)(=O)N2CCCC(C(=O)NCc3ccccc3Cl)C2)c(C)n(C)c1C (stereo not given) | 122% |
| O=C(NCCCN1CCCCCC1)c1ccc2c(c1)sc1nc(-c3ccccc3)cn12 | 44% (active) |
| CC(C)c1ccc2occ(CC(=O)Nc3cccc(C(F)(F)F)c3)c2c1 | 0% (active) |
| CS(=O)(=O)c1ncc(N(Cc2ccco2)Cc2cccs2)c(C(=O)Nc2ccccc2F)n1 | 41% (active) |
| CCc1ccc(-c2nc(CSCC(=O)NCc3ccccc3OC)c(C)o2)cc1 | 62% |
| Cc1cc(C)c2oc(C(=O)NCCc3ccc(S(N)(=O)=O)cc3)cc(=O)c2c1 | 63% |
| COc1ccc(Cl)cc1NC(=O)CN1c2ccccc2S(=O)(=O)c2ccccc21 | 75% |
| O=C(O)c1ccccc1NC(=O)N1c2ccccc2Sc2ccccc21 | 40% (active) |
| CCCCc1nn2c(=O)cc(COC(=O)c3ccccc3NC(=O)c3ccccc3OC)nc2s1 | 84% |
| CC(C)c1nn2c(=O)cc(COC(=O)c3ccccc3Cl)nc2s1 | 88% |
| Cc1ccc(S(=O)(=O)NCC2CCC(C(=O)NCCc3ccccc3)CC2)cc1 (stereo not given) | 81% |
| Cc1ccc(C)c(N2CCN(CCCNC(=O)c3cnn(-c4ccccc4Cl)c3C3CCN(C(=O)OC(C)(C)C)CC3)CC2)c1 | 74% |
| CCN(CC)CCCNC(=O)c1sc2nc3n(c(=O)c2c1C)CCCCC3 | 111% |

| SMILES | survival |
| --- | --- |
| CCOc1ccc(N(Cc2ccccc2)C(=O)c2nc(SC)ncc2Cl)cc1 | 72% |
| CC(=O)Nc1ccc(S(=O)(=O)N(Cc2ccccc2)Cc2ccccc2)cc1 | 54% (active) |
| COc1ccc(NC(=O)c2cnc(Nc3ccc(C)c(Cl)c3)c3ccccc23)c(OC)c1 | 63% |
| Cc1ccn2cc(-c3ccc(C)c(NS(=O)(=O)c4ccc(Cl)cc4)c3)nc2c1 | 43% (active) |
| Cc1nc(-c2ccccc2)sc1CCNC(=O)C(=O)Nc1ccc(F)c(Cl)c1 | 6% (active) |
| CCSc1nc2c([nH]c3ccccc32)c(=O)n1-c1cccc(OC)c1 | 94% |
| COc1cccc(CNC(=O)Cn2c(=O)n3nc(-c4cccc(C)c4)nc3c3ccccc32)c1 | 93% |
| CCc1cccc(C)c1NC(=O)Cn1nc(C)n2cccc2c1=O | 92% |
| O=C(NCc1ccccc1)c1cnc2sc(N3CCCC3)nn2c1=O | 77% |
| CCn1c(SCC(N)=O)nc2ccccc2c1=O | 102% |
| CCc1ccc(NC(=O)CSc2cn(CC(=O)N3CCCC3)c3ccccc23)cc1 | 97% |
| Cc1nn(C)c2c1c(-c1ccccc1)cc(=O)n2Cc1ccccc1F | 109% |
| Cc1ccc(CCNc2ncnc3onc(-c4ccc(F)cc4)c23)cc1 | 83% |
| Cc1cccc(NC(=O)CSc2ncc3c(n2)-c2ccccc2N(Cc2ccc(F)cc2)S3(=O)=O)c1C | 68% |
| CCc1ccccc1NC(=O)C(C)n1nc(-c2ccc(C)c(C)c2)ccc1=O (stereo not given) | 54% |
| CCOC(=O)c1ccc(OC(=O)c2cn(-c3cccc(OC)c3)c(=O)c3ccccc23)cc1 | 85% |
| COc1cccc(-c2nc(CS(=O)CC(=O)N3CCN(c4cccc(C(F)(F)F)c4)CC3)c(C)o2)c1 (stereo not given) | 0% (active) |
| O=C(CSc1ncc2c(n1)-c1ccccc1N(Cc1ccc(F)cc1)S2(=O)=O)NCCc1ccccc1 | 94% |
| COc1ccc(OC)c(CNC(=O)c2cc(=O)[nH]c3ccc(S(=O)(=O)N4CCCCC4C)cc23)c1 (stereo not given) | 6% (active) |
| CCCCOC(=O)c1ccc(NC(=O)Cc2coc3ccc(C(C)C)cc23)cc1 | 69% |
| COc1cc(NC(=O)c2cc(Cl)c(OC)c(Cl)c2)ccc1NC(=O)c1cc2ccccc2o1 | 82% |
| CCc1ccccc1NC(=O)CSc1nnc(-c2cc(OC)c(OC)c(OC)c2)o1 | 111% |
| O=C(NCCCN1CCN(c2ccc(F)cc2)CC1)Nc1ccc(Cl)cc1 | 72% |
